Legend:
[1] = molecular target: High affinity nerve growth factor receptor (Homo sapiens) (UniProt P04629); details: at 1 µM;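 note: each value is the mean percent inhibition of TRKA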
[2] = molecular target: BDNF/NT-3 growth factors receptor (Homo sapiens) (UniProt Q16620); details: at 0.1 µM
[3] = molecular target: BDNF/NT-3 growth factors receptor (Homo sapiens) (UniProt Q16620); details: at 1 µM
[4] = molecular target: NT-3 growth factor receptor (Homo sapiens) (UniProt Q16288); details: at 0.1 µM
Sequence of NT-3 growth factor receptor (Homo sapiens) (Q16288 32-839 limits assumed): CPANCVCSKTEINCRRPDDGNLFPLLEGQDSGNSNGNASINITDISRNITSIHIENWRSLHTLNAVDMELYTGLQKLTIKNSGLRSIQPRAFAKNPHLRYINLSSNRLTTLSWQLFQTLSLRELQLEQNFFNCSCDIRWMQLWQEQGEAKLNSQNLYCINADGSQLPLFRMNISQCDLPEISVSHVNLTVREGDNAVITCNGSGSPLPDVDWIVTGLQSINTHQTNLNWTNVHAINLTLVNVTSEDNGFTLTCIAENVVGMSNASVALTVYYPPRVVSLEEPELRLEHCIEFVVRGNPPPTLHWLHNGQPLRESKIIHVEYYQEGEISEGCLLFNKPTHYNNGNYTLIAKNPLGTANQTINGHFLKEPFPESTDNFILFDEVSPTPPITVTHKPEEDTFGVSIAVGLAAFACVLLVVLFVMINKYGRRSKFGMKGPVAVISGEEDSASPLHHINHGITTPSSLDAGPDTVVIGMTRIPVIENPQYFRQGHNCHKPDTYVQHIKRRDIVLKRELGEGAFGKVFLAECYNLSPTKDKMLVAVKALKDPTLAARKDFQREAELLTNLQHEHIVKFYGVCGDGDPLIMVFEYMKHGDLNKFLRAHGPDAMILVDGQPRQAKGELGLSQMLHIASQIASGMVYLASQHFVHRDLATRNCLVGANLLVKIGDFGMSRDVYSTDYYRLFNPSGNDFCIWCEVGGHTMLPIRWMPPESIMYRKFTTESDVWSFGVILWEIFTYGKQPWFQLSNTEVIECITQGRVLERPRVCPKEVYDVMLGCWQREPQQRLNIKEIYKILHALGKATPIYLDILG

[5] = molecular target: NT-3 growth factor receptor (Homo sapiens) (UniProt Q16288); details: at 1 µM
[6] = molecular target: T1, Tyrosine-protein kinase TXK (Homo sapiens) (UniProt P42681); details: at 0.1 µM
T1 sequence (whole entry): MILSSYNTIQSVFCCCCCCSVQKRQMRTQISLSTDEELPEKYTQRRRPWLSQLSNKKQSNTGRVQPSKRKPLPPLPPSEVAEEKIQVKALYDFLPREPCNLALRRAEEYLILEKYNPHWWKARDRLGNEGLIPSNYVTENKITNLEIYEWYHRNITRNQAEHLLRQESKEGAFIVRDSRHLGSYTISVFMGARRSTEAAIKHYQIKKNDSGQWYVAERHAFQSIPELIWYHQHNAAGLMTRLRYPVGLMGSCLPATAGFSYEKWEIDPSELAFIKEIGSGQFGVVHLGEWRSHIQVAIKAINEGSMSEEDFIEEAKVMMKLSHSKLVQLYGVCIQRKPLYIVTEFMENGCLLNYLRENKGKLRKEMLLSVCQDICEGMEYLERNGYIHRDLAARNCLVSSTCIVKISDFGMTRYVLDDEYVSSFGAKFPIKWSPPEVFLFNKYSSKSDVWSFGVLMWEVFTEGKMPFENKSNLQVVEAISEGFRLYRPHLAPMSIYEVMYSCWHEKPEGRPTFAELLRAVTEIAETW

[7] = molecular target: T1, Tyrosine-protein kinase TXK (Homo sapiens); details: at 1 µM
[8] = molecular target: Non-receptor tyrosine-protein kinase TYK2 (Homo sapiens) (UniProt P29597); details: at 0.1 µM;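 note: each value is a mean of the inhibition readings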
Sequence of Non-receptor tyrosine-protein kinase TYK2 (Homo sapiens) (P29597 whole entry): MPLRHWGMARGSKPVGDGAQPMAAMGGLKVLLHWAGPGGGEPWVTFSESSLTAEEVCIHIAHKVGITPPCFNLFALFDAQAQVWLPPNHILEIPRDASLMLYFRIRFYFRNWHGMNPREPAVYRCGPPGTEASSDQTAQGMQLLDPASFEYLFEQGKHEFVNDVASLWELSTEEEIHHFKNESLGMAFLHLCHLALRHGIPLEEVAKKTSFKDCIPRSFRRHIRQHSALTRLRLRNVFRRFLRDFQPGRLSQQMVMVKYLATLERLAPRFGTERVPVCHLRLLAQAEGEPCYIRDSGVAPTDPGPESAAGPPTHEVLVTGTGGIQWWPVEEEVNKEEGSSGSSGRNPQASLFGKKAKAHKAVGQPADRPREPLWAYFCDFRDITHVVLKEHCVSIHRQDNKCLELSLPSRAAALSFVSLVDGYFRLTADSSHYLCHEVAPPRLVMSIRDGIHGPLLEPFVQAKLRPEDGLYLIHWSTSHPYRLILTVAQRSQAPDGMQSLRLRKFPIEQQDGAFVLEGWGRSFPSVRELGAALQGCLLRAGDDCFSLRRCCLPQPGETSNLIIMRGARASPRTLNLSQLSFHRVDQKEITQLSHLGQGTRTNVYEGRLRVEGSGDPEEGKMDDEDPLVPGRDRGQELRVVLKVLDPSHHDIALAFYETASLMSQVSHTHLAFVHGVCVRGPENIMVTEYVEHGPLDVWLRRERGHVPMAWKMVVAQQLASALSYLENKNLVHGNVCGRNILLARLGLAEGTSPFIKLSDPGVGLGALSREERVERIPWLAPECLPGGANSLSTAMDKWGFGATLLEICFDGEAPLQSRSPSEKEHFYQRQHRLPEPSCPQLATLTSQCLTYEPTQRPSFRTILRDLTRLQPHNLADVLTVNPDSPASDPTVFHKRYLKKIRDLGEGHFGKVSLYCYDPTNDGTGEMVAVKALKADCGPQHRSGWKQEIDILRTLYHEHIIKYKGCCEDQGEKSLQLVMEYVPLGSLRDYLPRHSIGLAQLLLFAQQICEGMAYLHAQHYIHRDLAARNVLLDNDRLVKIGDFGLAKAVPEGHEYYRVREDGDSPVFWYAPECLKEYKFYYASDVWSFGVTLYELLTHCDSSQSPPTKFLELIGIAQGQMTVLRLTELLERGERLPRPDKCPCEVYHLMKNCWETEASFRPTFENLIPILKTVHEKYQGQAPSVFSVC

[9] = molecular target: T2, Dual specificity protein kinase TTK (Homo sapiens) (UniProt P33981); details: at 1 µM;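 note: reported figures are mean TTK inhibition at 1 µM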
T2 sequence (whole entry): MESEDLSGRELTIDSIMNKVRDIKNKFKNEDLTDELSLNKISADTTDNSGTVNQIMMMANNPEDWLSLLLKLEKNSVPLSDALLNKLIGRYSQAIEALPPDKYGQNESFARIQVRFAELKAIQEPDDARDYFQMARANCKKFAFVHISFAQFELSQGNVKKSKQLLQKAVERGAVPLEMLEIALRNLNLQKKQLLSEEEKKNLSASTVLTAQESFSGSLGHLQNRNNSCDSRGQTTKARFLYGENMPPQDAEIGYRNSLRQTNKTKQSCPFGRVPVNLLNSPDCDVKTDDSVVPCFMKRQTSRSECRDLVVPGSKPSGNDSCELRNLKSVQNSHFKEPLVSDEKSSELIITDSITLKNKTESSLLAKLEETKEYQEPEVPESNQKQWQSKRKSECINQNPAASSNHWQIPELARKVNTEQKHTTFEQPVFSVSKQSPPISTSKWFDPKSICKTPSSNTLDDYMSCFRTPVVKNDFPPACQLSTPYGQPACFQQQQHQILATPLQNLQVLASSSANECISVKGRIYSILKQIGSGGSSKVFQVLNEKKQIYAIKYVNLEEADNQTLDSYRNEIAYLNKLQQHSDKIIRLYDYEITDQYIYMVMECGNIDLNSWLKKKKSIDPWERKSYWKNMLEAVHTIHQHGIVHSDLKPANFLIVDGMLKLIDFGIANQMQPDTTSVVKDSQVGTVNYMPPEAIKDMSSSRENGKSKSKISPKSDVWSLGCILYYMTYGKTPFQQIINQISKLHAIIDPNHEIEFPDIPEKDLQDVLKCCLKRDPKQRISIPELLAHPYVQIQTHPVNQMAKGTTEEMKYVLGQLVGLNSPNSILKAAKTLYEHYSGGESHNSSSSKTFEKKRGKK

[10] = molecular target: T3, Aurora kinase A (Homo sapiens) (UniProt O14965); details: at 0.1 µM
T3 sequence (whole entry): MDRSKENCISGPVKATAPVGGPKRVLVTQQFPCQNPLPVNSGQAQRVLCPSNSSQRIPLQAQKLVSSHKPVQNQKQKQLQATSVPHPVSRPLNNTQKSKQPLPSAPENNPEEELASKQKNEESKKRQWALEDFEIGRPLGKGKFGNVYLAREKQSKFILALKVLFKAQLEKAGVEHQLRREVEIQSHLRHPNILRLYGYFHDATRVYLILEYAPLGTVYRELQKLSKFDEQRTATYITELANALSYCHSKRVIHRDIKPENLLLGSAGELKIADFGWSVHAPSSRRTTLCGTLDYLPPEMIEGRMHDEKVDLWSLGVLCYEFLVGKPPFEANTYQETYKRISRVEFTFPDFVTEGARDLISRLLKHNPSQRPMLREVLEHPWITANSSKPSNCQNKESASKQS

[11] = molecular target: T3, Aurora kinase A (Homo sapiens); details: at 1 µM
[12] = molecular target: Aurora kinase B (Homo sapiens) (UniProt Q96GD4); details: at 0.1 µM
[13] = molecular target: Aurora kinase B (Homo sapiens) (UniProt Q96GD4); details: at 1 µM
[14] = molecular target: T4, Aurora kinase C (Homo sapiens) (UniProt Q9UQB9); details: at 0.1 µM
T4 sequence (whole entry): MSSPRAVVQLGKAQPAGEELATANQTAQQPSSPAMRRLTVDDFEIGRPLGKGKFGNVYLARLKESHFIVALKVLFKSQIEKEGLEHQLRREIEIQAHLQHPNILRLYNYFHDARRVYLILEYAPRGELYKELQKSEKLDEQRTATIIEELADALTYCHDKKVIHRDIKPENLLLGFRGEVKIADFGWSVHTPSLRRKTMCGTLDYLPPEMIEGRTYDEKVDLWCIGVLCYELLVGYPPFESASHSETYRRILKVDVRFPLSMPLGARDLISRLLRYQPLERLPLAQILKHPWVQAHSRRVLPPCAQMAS

[15] = molecular target: T4, Aurora kinase C (Homo sapiens); details: at 1 µM
[16] = molecular target: Serine/threonine-protein kinase 10 (Homo sapiens) (UniProt O94804); details: at 0.1 µM
Sequence of Serine/threonine-protein kinase 10 (Homo sapiens) (O94804 whole entry, looked up): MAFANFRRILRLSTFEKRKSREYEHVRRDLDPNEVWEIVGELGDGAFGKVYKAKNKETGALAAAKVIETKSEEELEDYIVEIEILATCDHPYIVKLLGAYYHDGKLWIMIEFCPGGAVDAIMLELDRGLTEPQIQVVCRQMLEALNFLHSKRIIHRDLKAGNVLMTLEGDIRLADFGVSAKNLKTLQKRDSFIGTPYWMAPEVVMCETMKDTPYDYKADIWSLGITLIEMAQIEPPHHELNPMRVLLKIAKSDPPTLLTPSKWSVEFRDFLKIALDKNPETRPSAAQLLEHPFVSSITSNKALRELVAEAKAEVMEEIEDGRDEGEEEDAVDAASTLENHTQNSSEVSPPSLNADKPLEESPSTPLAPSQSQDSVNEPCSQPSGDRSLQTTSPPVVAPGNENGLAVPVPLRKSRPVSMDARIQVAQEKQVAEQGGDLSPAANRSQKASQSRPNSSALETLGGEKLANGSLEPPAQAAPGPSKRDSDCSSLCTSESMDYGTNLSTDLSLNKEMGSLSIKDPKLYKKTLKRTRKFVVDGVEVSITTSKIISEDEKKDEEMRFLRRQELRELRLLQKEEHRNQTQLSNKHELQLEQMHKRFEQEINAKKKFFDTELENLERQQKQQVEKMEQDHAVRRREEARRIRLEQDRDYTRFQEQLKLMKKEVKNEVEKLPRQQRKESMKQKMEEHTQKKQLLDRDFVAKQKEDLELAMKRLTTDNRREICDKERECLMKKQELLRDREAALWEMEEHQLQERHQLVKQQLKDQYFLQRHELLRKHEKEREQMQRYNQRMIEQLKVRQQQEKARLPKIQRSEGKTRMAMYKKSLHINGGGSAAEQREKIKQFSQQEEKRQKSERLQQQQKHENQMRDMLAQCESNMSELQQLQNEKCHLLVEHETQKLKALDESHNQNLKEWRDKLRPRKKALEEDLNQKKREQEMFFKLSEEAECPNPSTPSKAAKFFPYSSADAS

[17] = molecular target: Serine/threonine-protein kinase 10 (Homo sapiens) (UniProt O94804); details: at 1 µM
[18] = molecular target: T5, Mitogen-activated protein kinase kinase kinase kinase 2 (Homo sapiens) (UniProt Q12851); details: at 0.1 µM
T5 sequence (whole entry): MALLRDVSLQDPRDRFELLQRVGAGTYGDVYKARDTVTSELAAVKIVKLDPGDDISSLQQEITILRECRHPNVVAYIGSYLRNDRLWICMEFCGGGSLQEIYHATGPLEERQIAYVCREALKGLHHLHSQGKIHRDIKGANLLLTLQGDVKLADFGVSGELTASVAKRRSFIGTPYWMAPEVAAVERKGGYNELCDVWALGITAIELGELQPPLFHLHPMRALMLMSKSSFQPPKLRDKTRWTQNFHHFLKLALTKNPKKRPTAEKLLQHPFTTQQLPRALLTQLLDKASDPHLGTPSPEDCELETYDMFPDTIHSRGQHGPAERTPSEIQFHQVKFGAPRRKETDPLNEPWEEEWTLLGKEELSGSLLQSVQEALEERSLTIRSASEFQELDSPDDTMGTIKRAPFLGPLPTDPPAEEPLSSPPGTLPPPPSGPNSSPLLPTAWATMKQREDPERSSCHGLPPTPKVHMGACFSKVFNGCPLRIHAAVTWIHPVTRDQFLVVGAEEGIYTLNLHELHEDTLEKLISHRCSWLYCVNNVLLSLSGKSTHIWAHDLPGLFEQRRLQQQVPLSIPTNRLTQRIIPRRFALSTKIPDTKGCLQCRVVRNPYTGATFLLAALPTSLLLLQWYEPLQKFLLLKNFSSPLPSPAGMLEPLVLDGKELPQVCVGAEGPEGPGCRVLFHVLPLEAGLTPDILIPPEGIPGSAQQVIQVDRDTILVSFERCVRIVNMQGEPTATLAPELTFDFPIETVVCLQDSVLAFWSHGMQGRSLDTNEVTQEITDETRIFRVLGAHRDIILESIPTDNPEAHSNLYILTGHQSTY

[19] = molecular target: T5, Mitogen-activated protein kinase kinase kinase kinase 2 (Homo sapiens); details: at 1 µM
[20] = molecular target: Mitogen-activated protein kinase kinase kinase kinase 4 (Homo sapiens) (UniProt O95819); details: at 0.1 µM
Sequence of Mitogen-activated protein kinase kinase kinase kinase 4 (Homo sapiens) (O95819 2-1239 limits assumed): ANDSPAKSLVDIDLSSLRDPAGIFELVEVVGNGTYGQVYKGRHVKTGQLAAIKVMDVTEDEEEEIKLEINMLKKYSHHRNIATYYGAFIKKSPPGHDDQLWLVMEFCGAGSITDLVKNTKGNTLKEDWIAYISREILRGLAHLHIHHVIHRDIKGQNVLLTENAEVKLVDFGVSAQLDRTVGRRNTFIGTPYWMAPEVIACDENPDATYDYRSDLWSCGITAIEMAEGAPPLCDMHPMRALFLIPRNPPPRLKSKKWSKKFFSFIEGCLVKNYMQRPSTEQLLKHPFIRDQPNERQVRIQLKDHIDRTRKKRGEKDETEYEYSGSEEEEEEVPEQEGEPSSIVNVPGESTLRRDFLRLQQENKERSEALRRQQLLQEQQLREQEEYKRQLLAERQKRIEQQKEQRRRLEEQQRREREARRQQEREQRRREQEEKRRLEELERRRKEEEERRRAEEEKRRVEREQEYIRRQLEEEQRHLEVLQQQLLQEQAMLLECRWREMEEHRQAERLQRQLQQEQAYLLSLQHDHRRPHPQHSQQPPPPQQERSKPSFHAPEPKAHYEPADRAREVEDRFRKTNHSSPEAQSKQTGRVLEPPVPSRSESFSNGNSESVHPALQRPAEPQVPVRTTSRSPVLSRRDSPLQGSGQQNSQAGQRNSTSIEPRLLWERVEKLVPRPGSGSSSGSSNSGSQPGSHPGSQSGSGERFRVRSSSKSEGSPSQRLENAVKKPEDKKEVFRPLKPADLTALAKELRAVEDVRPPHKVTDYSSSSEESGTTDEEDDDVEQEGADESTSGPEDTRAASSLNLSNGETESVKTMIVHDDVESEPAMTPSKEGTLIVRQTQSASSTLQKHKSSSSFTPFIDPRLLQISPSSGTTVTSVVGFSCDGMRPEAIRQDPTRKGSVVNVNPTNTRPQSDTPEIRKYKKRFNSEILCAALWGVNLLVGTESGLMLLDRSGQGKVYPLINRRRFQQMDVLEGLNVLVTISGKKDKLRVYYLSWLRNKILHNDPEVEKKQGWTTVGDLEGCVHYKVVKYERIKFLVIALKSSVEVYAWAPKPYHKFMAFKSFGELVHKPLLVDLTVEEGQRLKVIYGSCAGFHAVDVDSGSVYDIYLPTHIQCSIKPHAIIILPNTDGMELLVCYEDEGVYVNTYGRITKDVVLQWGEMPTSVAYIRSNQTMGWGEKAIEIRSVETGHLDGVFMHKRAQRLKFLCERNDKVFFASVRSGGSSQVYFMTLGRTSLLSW

Sequence of High affinity nerve growth factor receptor (Homo sapiens) (P04629 33-796 limits assumed): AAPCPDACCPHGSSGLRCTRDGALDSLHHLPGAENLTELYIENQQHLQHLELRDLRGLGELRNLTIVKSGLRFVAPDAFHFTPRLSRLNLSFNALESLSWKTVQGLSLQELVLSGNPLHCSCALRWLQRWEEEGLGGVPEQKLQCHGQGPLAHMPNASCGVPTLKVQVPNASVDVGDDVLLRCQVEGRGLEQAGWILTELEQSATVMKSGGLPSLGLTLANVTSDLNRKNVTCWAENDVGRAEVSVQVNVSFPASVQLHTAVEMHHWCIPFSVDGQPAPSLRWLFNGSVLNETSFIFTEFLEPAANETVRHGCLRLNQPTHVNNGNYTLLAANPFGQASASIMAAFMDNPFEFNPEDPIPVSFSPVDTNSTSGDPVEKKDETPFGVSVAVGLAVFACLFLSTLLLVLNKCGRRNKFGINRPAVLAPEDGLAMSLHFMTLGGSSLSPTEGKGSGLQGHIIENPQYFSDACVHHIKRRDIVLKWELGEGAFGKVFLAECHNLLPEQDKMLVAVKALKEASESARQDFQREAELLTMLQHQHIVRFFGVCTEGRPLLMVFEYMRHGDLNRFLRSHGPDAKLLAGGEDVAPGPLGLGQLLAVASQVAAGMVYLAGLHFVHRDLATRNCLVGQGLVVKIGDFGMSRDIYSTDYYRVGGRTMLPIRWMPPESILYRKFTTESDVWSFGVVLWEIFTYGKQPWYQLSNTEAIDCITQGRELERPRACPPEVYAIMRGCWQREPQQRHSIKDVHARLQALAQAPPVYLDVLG

Structure (SMILES) | inhibition [1] [%] | inhibition [2] [%] | inhibition [3] [%] | inhibition [4] [%] | inhibition [5] [%] | inhibition [6] [%] | inhibition [7] [%] | inhibition [8] [%] | inhibition [9] [%] | inhibition [10] [%] | inhibition [11] [%] | inhibition [12] [%] | inhibition [13] [%] | inhibition [14] [%] | inhibition [15] [%] | inhibition [16] [%] | inhibition [17] [%] | inhibition [18] [%] | inhibition [19] [%] | inhibition [20] [%]
Nc1nccc(-c2c(-c3ccc(F)cc3)ncn2C2CCC(O)CC2)n1 (stereo not given) | -0.08 | 1.41 | 5.91 | 2 | 11.3 | 1.58 | 19.2 | -2.03 | -0.22 | -2.33 | 22 | -3.41 | 4.15 | -1.77 | -2.2 | -0.75 | 9.11 | 2.53 | 16.2 | 9.24
CCC(=O)Nc1ccc(C)c(-c2ccc(C(=O)NCC3CC3)cc2)c1 | 4.19 | 2.75 | 2.88 | 2.19 | 2.2 | 2.71 | 1.4 | -2.17 | 8.22 | 1.72 | 4.11 | -0.16 | 3.49 | -1.01 | 3.82 | 1.74 | 5.36 | 0.41 | 1.16 | 4.98
CS(=O)(=O)CCNCc1ccc(-c2ccc3ncnc(Nc4ccc(OCc5ccccc5)c(Br)c4)c3c2)o1 | 0.51 | 3 | 4.04 | 2 | 1.45 | -5.68 | 2.31 | -5.11 | 10.2 | -1.23 | -1.79 | -1.52 | 3.89 | -3.26 | 1.56 | 8.55 | 16.4 | 0.72 | 0.4 | 3.17
O=C(Nc1ccc(Oc2ccc3[nH]c(NC(=O)c4ccccc4)nc3c2)cc1)Nc1cc(C(F)(F)F)ccc1F | 52.2 | 5.11 | 35.1 | 8.01 | 41 | 3.06 | 6.27 | -4.63 | 19.2 | 1.31 | 12.4 | 0.59 | 13.9 | 3.42 | 40.8 | 12.8 | 50.2 | 1.6 | 19 | 3.95
C/C(Nc1ccc(S(N)(=O)=O)cc1)=C1/C(=O)Nc2ccccc21 | 38.3 | 14.1 | 61.8 | 17.4 | 87.1 | -0.52 | -0.74 | 1.41 | 35.7 | 2.21 | 37.8 | 8.07 | 48 | 7.34 | 85.7 | 0.97 | 9.28 | 1.58 | 17.7 | 44.9
COc1cc(Nc2ncc(-c3ccccc3)o2)cc(OC)c1OC | 23.1 | 2.41 | 28.3 | 2.64 | 25.2 | 1.07 | 16.2 | -2.24 | -1.01 | 15.7 | 75.5 | 10.1 | 50 | 8.67 | 71.8 | 1.37 | 11.1 | 2.15 | 11.5 | 2.13
NS(=O)(=O)c1ccc(N/N=C2\C(=O)Nc3ccc(C(=O)NCCCn4ccnc4)cc32)cc1 | 12 | 9.05 | 43.2 | 9.74 | 44.2 | 3.46 | 4.42 | -2.26 | 71.3 | 5.44 | 49.9 | 1.38 | 17.8 | 3.31 | 23.2 | 6.25 | 12.2 | 3.32 | 8.35 | 10.8
COc1cc(Nc2ncc3c(C)nc(-c4cccc(Oc5ccccc5)c4)n3n2)cc(OC)c1OC | 1.05 | 0.27 | 1.55 | 1.86 | 2.38 | 2.38 | 4.09 | -0.63 | 14.8 | 2.19 | 44.4 | 2 | 15.8 | 1.04 | 30.1 | 1.18 | 1.99 | 1.28 | 4.18 | 1.36
O=C1NC(=O)C(c2cccc(Cl)c2)=C1Nc1ccc(Cl)c(C(=O)O)c1 | -0.54 | 0.88 | 1.89 | 1.02 | 2.72 | 2.81 | 2.53 | -0.74 | 9.31 | 2.92 | 8.62 | 0.94 | 8.32 | 5.84 | -0.75 | 4.75 | 6.92 | 0.39 | 2.05 | 2.67
